Laboratory results: PubChem BioAssay (NCI)
The panel holds about 79,000 compounds, 15% with a hit somewhere; the sample as a whole holds those more often. Calls of active or inactive are those of the source. No stated cut-off is given here; in the data, active means growth inhibition above about 70%; inactive means the rest.

Experiments:
[1] = NCI Yeast Anticancer Drug Screen. Data for the rad50 strain (AID 155);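 further: 0% = growth of vehicle-only cultures of the same strain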; settings: S. cerevisiae rad50 strain growth inhibition; at 50.0 µM; stronger effect = higher value
Procedure, shortened: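 DNA repair mutant yeast, compound exposure, growth read-out; inhibition is taken relative to vehicle.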

[2] = NCI Yeast Anticancer Drug Screen. Data for the mec2-1 strain (AID 157); settings: S. cerevisiae mec2-1 strain, at 50.0 µM, stronger effect = higher value
Procedure, shortened: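 Mutant yeast (mec2-1) grown with compound; growth inhibition relative to vehicle control reported.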

[3] = NCI Yeast Anticancer Drug Screen. Data for the sgs1 mgt1 strain (AID 161);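 further: 0% = growth of cultures given vehicle only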; settings: S. cerevisiae sgs1 mgt1 strain, at 50.0 µM, stronger effect = higher value
Procedure, shortened: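 Growth of a repair-deficient yeast mutant was monitored after compound treatment and expressed as inhibition relative to vehicle-treated cultures.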

[4] = NCI Yeast Anticancer Drug Screen. Data for the cln2 rad14 strain (AID 165);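 further: 0% = growth equal to vehicle treated cultures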; settings: S. cerevisiae cln2 rad14 strain, at 50.0 µM, stronger effect = higher value
Procedure, shortened: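 Readout is yeast growth inhibition versus vehicle-treated controls, using a strain with cln2 and rad14 alterations exposed to compound.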

[5] = NCI Yeast Anticancer Drug Screen. Data for the bub3 strain (AID 167); settings: S. cerevisiae bub3 mutant strain, at 50.0 µM, stronger effect = higher value
Procedure, shortened: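 In this screen, a yeast mutant lacking normal mitotic checkpoint function is challenged with compound. Relative growth versus vehicle gives the inhibition value.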

[6] = NCI Yeast Anticancer Drug Screen. Data for the mlh1 rad18 strain (AID 175); settings: S. cerevisiae mlh1 rad18 strain growth inhibition; at 50.0 µM; stronger effect = higher value
Procedure, shortened: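 Genetically defined yeast (DNA repair-deficient) exposed to compounds; growth inhibition determined relative to vehicle.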

Measured: growth inhibition

Cc1ccc(OCC2OC(n3cnc4nc(Cl)nc(Cl)c43)CC2Oc2ccc(C)cc2)cc1 (configuration not stated)
inactive: [1] 36% | [2] 12.4% | [3] 50.5% | [4] 50.2% | [5] 57.6% | [6] 15.2%

COc1cc(C)c2c(c1C=O)Oc1c(c(C)c(O)c3c1C(O)OC3=O)OC2=O (configuration not stated)
inactive: [1] 25.3% | [2] -7.65% | [3] 4.85% | [4] 25.6% | [5] -4.85% | [6] -60.3%

CO/C(N)=C(\C#N)N=Cc1ccc2ccccc2c1
inactive: [1] 30.9% | [2] 14.3% | [3] 13.6% | [4] 19.1% | [5] 16.7% | [6] 40.5%

Cc1ccc(/C=N/Nc2cnccn2)s1
inactive: [1] -30.9% | [2] -25.2% | [3] -30.9% | [4] 15.2% | [5] -41.2% | [6] -9.3%

COc1ccc2cc(CN3CCC(C4CCNCC4)CC3)ccc2c1
inactive: [1] 15.6% | [2] -4.8% | [3] 1.55% | [4] 14.7% | [5] 20.8%
active: [6] 86%

C/C=C1\NC(=O)[C@H]2CSSCCC=C[C@H](CC(=O)N[C@H](C(C)C)C(=O)N2)OC(=O)[C@H](C(C)C)NC1=O
inactive: [1] 26.1% | [2] 35.4% | [3] 26.1% | [4] 51.6% | [5] 58.4% | [6] 33.5%

N#CCCOc1ccccc1
inactive: [1] -1.3% | [2] -26% | [3] -9.9% | [4] 15.9% | [5] -30.6% | [6] -8.5%
